Results: PubChem BioAssay (Tox21)
Results filed as inconclusive are left out. Active and inactive are the calls of the source. Unless noted, calls come from the whole dose curve; as a rule, active = well fitted curve in the direction sought with a large enough effect in the repeat runs; inconclusive = weak or mixed curves; inactive = no such curve, though single readings can be large; an effect the other way counts as inactive or inconclusive.

Columns and labels:
[1] = target: Luciferin 4-monooxygenase (Photinus pyralis) (UniProt P08659); experiment: qHTS assay to identify small molecule inhibitors of firefly luciferase (AID 1224835); note: nearly all actives have a fitted effect of over 25% in size; note: potency is the fitted concentration of half-maximal effect; for activity change, negative = inhibition: series mostly up to about 120 µM
Chain of Luciferin 4-monooxygenase (Photinus pyralis) (P08659 whole entry, looked up): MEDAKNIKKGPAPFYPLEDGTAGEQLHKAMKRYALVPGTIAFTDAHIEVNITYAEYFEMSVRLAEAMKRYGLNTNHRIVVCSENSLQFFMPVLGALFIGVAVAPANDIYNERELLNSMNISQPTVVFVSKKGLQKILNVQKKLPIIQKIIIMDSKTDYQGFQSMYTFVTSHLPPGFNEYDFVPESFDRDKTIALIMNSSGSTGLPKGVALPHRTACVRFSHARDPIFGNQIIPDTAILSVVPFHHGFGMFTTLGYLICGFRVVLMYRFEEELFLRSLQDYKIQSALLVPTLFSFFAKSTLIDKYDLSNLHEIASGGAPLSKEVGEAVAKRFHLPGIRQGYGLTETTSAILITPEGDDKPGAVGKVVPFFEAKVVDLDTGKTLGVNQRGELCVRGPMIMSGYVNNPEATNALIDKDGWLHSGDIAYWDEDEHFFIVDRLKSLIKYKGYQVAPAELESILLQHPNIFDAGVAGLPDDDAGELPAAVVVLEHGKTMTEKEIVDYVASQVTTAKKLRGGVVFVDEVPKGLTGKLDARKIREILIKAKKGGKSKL
In short: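 Inhibition of purified Photinus luciferase is measured by luminescence. Substrate levels (D-luciferin, ATP) sit at their KM values. Each compound is tested in a concentration series.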

[2] = qHTS assay to identify small molecule antagonists of the constitutive androstane receptor (CAR) signaling pathway - cell viability counter screen (AID 1224837); note: series mostly up to about 92 µM; nearly all actives have a fitted effect of over 45% in size
In short: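 Fluorescence from CellTiter-Fluor served as the viability signal. Human hepatoma HepG2 cells stably bearing hCAR and CYP2B6-2.2kb received compound plus CITCO (50 nM final) for 23 hr.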

[3] = target: Nuclear receptor subfamily 1 group I member 3 (Homo sapiens) (UniProt Q14994); experiment: qHTS assay to identify small molecule antagonists of the constitutive androstane receptor (CAR) signaling pathway (AID 1224838);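 note: HepG2 cells stably expressing hCAR with CYP2B6 luciferase reporter stimulated by CITCO; nearly all actives have a fitted effect of over 40% in size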
Chain of Nuclear receptor subfamily 1 group I member 3 (Homo sapiens) (Q14994 whole entry, looked up): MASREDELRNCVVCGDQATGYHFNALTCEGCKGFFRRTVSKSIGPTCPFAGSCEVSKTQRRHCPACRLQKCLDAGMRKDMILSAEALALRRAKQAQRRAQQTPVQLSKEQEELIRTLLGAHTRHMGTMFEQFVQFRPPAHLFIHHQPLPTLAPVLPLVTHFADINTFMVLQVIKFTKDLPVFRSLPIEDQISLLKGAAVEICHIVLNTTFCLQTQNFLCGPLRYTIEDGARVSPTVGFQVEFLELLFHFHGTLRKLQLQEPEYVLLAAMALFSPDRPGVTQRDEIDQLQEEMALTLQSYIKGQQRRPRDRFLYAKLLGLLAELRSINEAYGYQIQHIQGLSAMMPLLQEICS
In short: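 Quantitative HTS in double-stable HepG2-CYP2B6-hCAR cells. After 4 h plating, cells get compound (15 concentrations) and CITCO at 50 nM final, incubate 24 h at 37 C, then ONE-Glo luminescence is read.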

[4] = target: Nuclear receptor subfamily 1 group I member 3 (Homo sapiens) (UniProt Q14994); experiment: qHTS assay to identify small molecule agonists of the constitutive androstane receptor (CAR) signaling pathway (AID 1224839); note: nearly all actives have a fitted effect of over 15% in size; note: potency is the fitted concentration of half-maximal effect;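 for activation: HepG2 cells stably carrying human CAR and a CYP2B6 luciferase reporter; series mostly up to about 92 µM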
In short: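 Double-stable HepG2 cells (hCAR, CYP2B6-2.2kb) seeded 4 h before compound addition. Exposure 24 h with 0.75 uM PK11195 final. Luciferase detected by ONE-Glo.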

[5] = qHTS assay to identify small molecule antagonists of the estrogen related receptor signaling pathway with the pleiotropic PPARgamma coactivator (PGC) from Tox21 10K library - cell viability counter screen (AID 1224840; active = well fitted cell-killing curve with a large enough effect in the repeat runs, not every such curve was filed as active; note: nearly all actives have a fitted effect of over 40% in size)
In short: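 Compounds in DMSO, alongside positive and negative controls, were pinned onto PGC/ERR cells (2,000 per well). Exposure lasted 17.5 hours at 37 C, followed by a 30-minute CellTiter-Fluor incubation and fluorescence reading.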

[6] = target: Thyrotropin receptor (Homo sapiens) (UniProt P16473); experiment: qHTS assay to identify small molecule agonists of the thyroid stimulating hormone receptor (TSHR) signaling pathway (AID 1224843; calls by dose curve; note: nearly all actives have a fitted effect of over 45% in size)
Chain of Thyrotropin receptor (Homo sapiens) (P16473 whole entry, looked up): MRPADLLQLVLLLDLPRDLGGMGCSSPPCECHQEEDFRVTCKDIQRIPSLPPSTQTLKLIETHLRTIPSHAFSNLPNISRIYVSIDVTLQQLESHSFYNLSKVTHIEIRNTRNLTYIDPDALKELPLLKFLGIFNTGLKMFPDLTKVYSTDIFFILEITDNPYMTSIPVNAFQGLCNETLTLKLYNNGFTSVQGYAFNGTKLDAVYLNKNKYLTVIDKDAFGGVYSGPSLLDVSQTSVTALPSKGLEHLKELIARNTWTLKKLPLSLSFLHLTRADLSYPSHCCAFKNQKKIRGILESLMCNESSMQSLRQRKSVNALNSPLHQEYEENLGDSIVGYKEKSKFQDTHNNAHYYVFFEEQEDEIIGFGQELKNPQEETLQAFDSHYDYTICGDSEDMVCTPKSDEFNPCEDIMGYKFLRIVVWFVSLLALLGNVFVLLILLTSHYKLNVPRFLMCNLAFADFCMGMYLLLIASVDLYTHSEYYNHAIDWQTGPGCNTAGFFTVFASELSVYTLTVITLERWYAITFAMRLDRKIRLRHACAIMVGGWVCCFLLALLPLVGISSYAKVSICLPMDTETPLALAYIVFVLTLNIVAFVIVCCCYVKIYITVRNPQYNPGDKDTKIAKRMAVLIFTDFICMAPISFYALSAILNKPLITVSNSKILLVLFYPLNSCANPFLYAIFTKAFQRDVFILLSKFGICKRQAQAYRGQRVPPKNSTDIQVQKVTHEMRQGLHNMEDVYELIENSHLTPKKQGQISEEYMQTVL
In short: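 HEK293 cells stably bearing the thyrotropin receptor were plated at 800 cells/well and challenged with compound (30 min, RT). Accumulated cAMP was quantified via cAMP-d2 competing for cryptate-tagged antibody.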

[7] = qHTS assay to identify small molecule agonists of the hypoxia (HIF-1) signaling pathway - cell viability counter screen (AID 1224844; calls by dose curve; note: nearly all actives have a fitted effect of over 50% in size)
In short: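 Luminescent ATP content (CellTiter-Glo, 30 min, room temperature) served as the viability measure in HRE-bla ME-180 cells exposed to compounds for 17 hrs in low-serum medium (0.5% dialyzed FBS).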

[8] = qHTS assay to identify small molecule agonists of the constitutive androstane receptor (CAR) signaling pathway - cell viability counter screen (AID 1224836); note: series mostly up to about 92 µM; nearly all actives have a fitted effect of over 45% in size
In short: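 Using CellTiter-Fluor, viability of HepG2 cells harbouring hCAR and CYP2B6-2.2kb was measured following 23 h incubation with a 15-concentration compound series plus PK11195 (0.75 uM final).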

[9] = qHTS assay to identify small molecule agonists of the estrogen related receptor signaling pathway with the pleiotropic PPARgamma coactivator (PGC) from Tox21 10K library (AID 1224842); note: nearly all actives have a fitted effect of over 15% in size
In short: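 Luminescence from One-Glo (30 min, room temperature) measured after PGC/ERR cells had 18 h at 37 C with pinned compound (23 nL in DMSO). Cells had been seeded at 2,000 per well and pre-incubated 6 h.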

[10] = qHTS assay to identify small molecule antagonists of the estrogen related receptor signaling pathway with the pleiotropic PPARgamma coactivator (PGC) from Tox21 10K library (AID 1224841; call rule not given here; note: series mostly up to about 92 µM; actives are mostly falling curves and most rising ones were filed inactive; nearly all actives have a fitted effect of over 50% in size)
In short: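 Compound exposure ran 18 hours at 37 C in PGC/ERR cells (2,000/well) that had first rested 6 hours in a 37 C/5% CO2 incubator. Luciferase activity was then detected with One-Glo after a 30-minute room-temperature step.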
% is set by controls: 0 for no effect and ±100 for the full control effect.

CN1CCC(=C2c3ccccc3CCc3cccnc32)CC1
inactive: Potency [1] | outcome [2] | Potency [3] | Potency [4] | outcome [5] | Potency [6] | Potency [7]

CCC(C)(CCCC(C)C)OC(C)=O (stereo not drawn)
inactive: Potency [1] | outcome [2] | Potency [3] | Potency [4] | Potency [6] | Potency [7]

N[C@H](C(=O)O)[C@@H](O)c1ccc(O)c(O)c1
inactive: Potency [1] | outcome [2] | outcome [5] | Potency [6] | Potency [7]

CCCCCCCCCCCCCCCCCCO
inactive: Potency [1] | outcome [2] | Potency [3] | Potency [4] | outcome [5] | Potency [6] | Potency [7]

[Ca+2]
inactive: Potency [1] | outcome [8] | outcome [5] | Potency [6] | Potency [7]

CC1OC1C1CCC2(C)OC2C1 (stereo not drawn)
inactive: Potency [1] | outcome [2] | Potency [3] | Potency [4] | outcome [5] | Potency [6] | Potency [7]

Cc1coc2ccccc2c1=O
inactive: Potency [1] | outcome [8] | Potency [6] | Potency [7]

N[C@@H](CCC(=O)O)C(=O)O
inactive: Potency [1] | outcome [2] | Potency [3] | Potency [4] | outcome [5] | Potency [6] | Potency [7]

NC(=O)NC1N=C([O][Al])NC1=O (stereo not drawn)
inactive: Potency [1] | outcome [2] | outcome [5] | Potency [6] | Potency [7]

CC1=CC(=O)[C@H]2C[C@@H]1C2(C)C
inactive: Potency [1] | outcome [8] | outcome [5] | Potency [7]

Cc1ccc(C(=O)c2ccc(CC(=O)O)n2C)cc1
active: Potency [1] 15.5 µM
inactive: outcome [2] | Potency [3] | Potency [4] | outcome [5] | Potency [9] | Potency [6] | Potency [7]

CCNS(=O)(=O)c1ccc(C)cc1
inactive: Potency [1] | outcome [8] | Potency [7]

Cc1ccnc(NS(=O)(=O)c2ccc(N)cc2)n1
inactive: Potency [1] | outcome [2] | outcome [5] | Potency [9] | Potency [6] | Potency [7]

CCCCCCCCCC[N+](C)(C)[O-]
inactive: Potency [1] | outcome [2] | outcome [5] | Potency [9] | Potency [7]

CC(=O)C1CCCCC1=O (stereo not drawn)
inactive: Potency [1] | outcome [2] | Potency [3] | Potency [4] | outcome [5] | Potency [6] | Potency [7]

COCCOC[C@H](CC1(C(=O)NC2CCC(C(=O)O)CC2)CCCC1)C(=O)Oc1ccc2c(c1)CCC2 (stereo partly drawn)
inactive: Potency [1] | outcome [2] | Potency [3] | Potency [4] | outcome [5] | Potency [10] | Potency [9] | Potency [7]

CCN1CCOCC1
inactive: outcome [8] | outcome [2] | Potency [3] | Potency [4] | outcome [5] | Potency [7]

CC1=NN(c2cc(S(=O)(=O)O)ccc2Cl)C(=O)C1N=Nc1ccccc1 (stereo not drawn)
inactive: Potency [3] | Potency [4] | Potency [6]

NO
inactive: outcome [8] | outcome [2] | outcome [5] | Potency [6] | Potency [7]

CN1CC(=O)N/C1=N/C(=O)Nc1cccc(Cl)c1
active: Potency [4] 33.5 µM
inactive: outcome [2] | Potency [3] | outcome [5] | Potency [6] | Potency [7]

COc1cc2c(cc1OC)-c1cc3ccc(OC)c(OC)c3c[n+]1CC2
inactive: Potency [1] | Potency [9] | Potency [7]

Cc1c(N)c(=O)n(-c2ccccc2)n1C
inactive: outcome [8] | outcome [5] | Potency [6]

Nc1ccccn1
inactive: outcome [8] | outcome [2] | Potency [3] | Potency [4] | outcome [5] | Potency [7]

C1CCC2=NCCCN2CC1
inactive: outcome [8] | outcome [2] | Potency [3] | Potency [4] | outcome [5] | Potency [6]

CCCCCCCCCCCCCCC(=O)O
inactive: outcome [8] | outcome [2] | Potency [3] | Potency [4] | outcome [5] | Potency [6] | Potency [7]

O=S(=O)(O)c1cccc2c(S(=O)(=O)O)cccc12
inactive: Potency [1] | Potency [3] | Potency [4] | Potency [10] | Potency [9] | Potency [6] | Potency [7]

CC1(C)[C@@H]2CC[C@@]1(C)[C@H](O)C2
inactive: outcome [2] | outcome [5] | Potency [6] | Potency [7]

O=C(c1ccccc1O)c1ccccc1O
inactive: outcome [2] | Potency [3] | Potency [4] | outcome [5] | Potency [6] | Potency [7]

O=C1NC(=O)C2CC=CCC12 (stereo not drawn)
inactive: outcome [8] | Potency [3] | Potency [4] | outcome [5] | Potency [6] | Potency [7]

CC(N)C12CC3CC(CC(C3)C1)C2 (stereo not drawn)
inactive: Potency [1] | outcome [5] | Potency [6] | Potency [7]

CC(=O)c1ccc2ccccc2c1
inactive: outcome [8] | Potency [3] | Potency [4] | outcome [5] | Potency [7]

CCC(C)(CN(C)C)OC(=O)c1ccccc1 (stereo not drawn)
inactive: outcome [8] | outcome [2] | outcome [5] | Potency [7]

NC(N)=NCCN1CCCCCCC1
inactive: activity change, negative = inhibition [1] -0.118% [at 0.435 µM] | viability change, negative = cytotoxic [5] -1.22% [at 0.349 µM] | activation [6] -0.603% [at 0.349 µM] | activity change, negative = cytotoxicity [7] -1.67% [at 0.29 µM]

COC(=O)Nc1ccc(Cl)c(Cl)c1
inactive: outcome [8] | outcome [2] | Potency [3] | outcome [5] | Potency [6] | Potency [7]
active: Potency [4] 60.8 µM

O=S(=O)(O)c1cccc(S(=O)(=O)O)c1
inactive: Potency [1] | Potency [3] | Potency [4] | outcome [5] | Potency [10] | Potency [9] | Potency [6] | Potency [7]

CC[N+](C)(CC)CCOC(=O)C1c2ccccc2Oc2ccccc21
inactive: Potency [1] | outcome [2] | Potency [6] | Potency [7]

c1coc(CNc2ncnc3nc[nH]c23)c1
inactive: Potency [1] | outcome [5] | Potency [6] | Potency [7]

c1ccc(CCc2ccccc2)cc1
inactive: outcome [8] | outcome [2] | Potency [3] | Potency [4] | outcome [5] | Potency [9]

CCN(Cc1ccccc1)c1ccccc1
inactive: Potency [1] | Potency [9] | Potency [6]

Cc1ccc(-c2ccccc2C#N)cc1
inactive: outcome [8] | outcome [2] | Potency [3] | Potency [4] | Potency [6] | Potency [7]

CC(C)COC(=O)c1ccc(N)cc1
inactive: outcome [8] | outcome [2] | Potency [3] | outcome [5] | Potency [10] | Potency [6] | Potency [7]

CN1CCN(c2cc3c(nn2)Oc2ccccc2N3C)CC1
active: Potency [4] 5.8 µM
inactive: viability change, negative = cytotoxic [8] -2.12% [at 19 µM] | activity change, negative = cytotoxicity [2] -0.71% [at 19 µM] | activity, negative = inhibition [3] 125% [at 19 µM] | viability change, negative = cytotoxic [5] 2.34% [at 19 µM] | activation [6] -2.7% [at 19 µM] | activity change, negative = cytotoxicity [7] 1.97% [at 15.8 µM]

CN(C)CCCCCCN(C)C
inactive: outcome [8] | outcome [2] | Potency [3] | Potency [4] | outcome [5] | Potency [10] | Potency [9] | Potency [6] | Potency [7]

CCOC(=O)COc1cc(-n2ncc(C(F)(F)F)c(C)c2=O)c(F)cc1Cl
inactive: outcome [2] | Potency [3] | Potency [4] | outcome [5] | Potency [7]

Cc1ccc(C(=O)Nc2ccc(S(=O)(=O)O)c3cc(S(=O)(=O)O)cc(S(=O)(=O)O)c23)cc1NC(=O)c1cccc(NC(=O)Nc2cccc(C(=O)Nc3cc(C(=O)Nc4ccc(S(=O)(=O)O)c5cc(S(=O)(=O)O)cc(S(=O)(=O)O)c45)ccc3C)c2)c1
inactive: outcome [8] | outcome [2] | outcome [5] | Potency [10] | Potency [9] | Potency [6] | Potency [7]

CC(C)C(=O)OC(=O)C(C)C
inactive: Potency [1] | Potency [3] | Potency [4] | Potency [6] | Potency [7]

c1ccc2sc(SN3CCOCC3)nc2c1
inactive: outcome [8] | outcome [2] | Potency [3] | outcome [5] | Potency [9] | Potency [6] | Potency [7]

C[C@H]1[C@H](NC(=O)/C(=N/OC(C)(C)C(=O)O)c2csc(N)n2)C(=O)N1S(=O)(=O)O (stereo in doubt)
inactive: outcome [8] | Potency [3] | Potency [4] | outcome [5] | Potency [6] | Potency [7]

CO[C@@]1(NC(=O)C(C(=O)O)c2ccc(O)cc2)C(=O)N2C(C(=O)O)=C(CSc3nnnn3C)CO[C@@H]21 (stereo partly drawn)
inactive: outcome [8] | outcome [2] | Potency [3] | Potency [4] | outcome [5] | Potency [9] | Potency [6] | Potency [7]

CC(C)(C)C(=O)Oc1ccc(S(=O)(=O)Nc2ccccc2C(=O)NCC(=O)O)cc1
inactive: outcome [8] | outcome [2] | Potency [3] | Potency [4] | outcome [5] | Potency [7]

O=C(O)c1cn(C2CC2)c2cc(N3CCNCC3)c(F)cc2c1=O
inactive: outcome [8] | outcome [2] | outcome [5] | Potency [6]

NC(=O)N1c2ccccc2CC(=O)c2ccccc21
inactive: Potency [1] | Potency [3] | Potency [4] | outcome [5] | Potency [6] | Potency [7]

Nc1ccn([C@@H]2O[C@H](CO)[C@@H](O)[C@@H]2O)c(=O)n1
inactive: Potency [1] | Potency [4] | outcome [5] | Potency [10] | Potency [9]

C=CN1CCCCCC1=O
inactive: Potency [1] | outcome [2] | Potency [6] | Potency [7]

CCCCc1nc(Cl)c(CO)n1Cc1ccc(-c2ccccc2-c2nn[nH]n2)cc1
inactive: outcome [8] | outcome [2] | Potency [3] | Potency [4] | outcome [5]
